Experimental findings from PubChem BioAssay (EPA / NIEHS) are described below.

For assay [1], the target named is sheep Cyclooxygenase-1 (Cox1), PTGS1 (gene 443551) (UniProt P05979). As to the kind of experiment: NVS_ENZ_oCOX1: NovaScreen (NVS) Enzymatic Assay for sheep Cyclooxygenase-1 (Cox1) (AID 2283239).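 Note: actives reduce cyclooxygenase activity so potencies are for inhibitors.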 The gist of the method: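 Cell-free colorimetric assay of enzyme activity in a native extract of ovine seminal vesicles. Absorbance was read 0.66 hour after compound addition. Loss of signal relative to the DMSO negative control was scored, with actives from the 25 uM duplicate primary screen retested in concentration series.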

For assay [2], the target named is bovine Dopamine Receptor (DR), Non-selective Binding, DRD1 (gene 281125) (UniProt Q95136). As to the kind of experiment: NVS_GPCR_bDR_NonSelective: NovaScreen (NVS) G Protein-Coupled Receptor Assay for bovine Dopamine Receptor (DR), Non-selective Binding (AID 2283241). The gist of the method: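 Filter-based radioligand binding with bovine striatal membrane, incubated 1 h; DMSO as negative baseline. Initial duplicate single-point test at 25 uM preceded concentration series for actives.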

Assay [3] deals with Adenosine receptor A1 (Bos taurus) (UniProt P28190). As to the kind of experiment: NVS_GPCR_bAdoR_NonSelective: NovaScreen (NVS) G Protein-Coupled Receptor Assay for bovine Adenosine Receptor (AdoR), Non-selective Binding (AID 2283244). The gist of the method:
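Cell-free binding with membranes from bovine striatum: radioligand displaced by test chemical, read after 1 h by filtration and scintillation. Single-point 25 uM duplicate primary, 50 uM top concentration in follow-up curves, DMSO baseline.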

The test system of assay [4] is bovine Histamine 1 Receptor (H1), gene 281231. The experiment in a line: NVS_GPCR_bH1: NovaScreen (NVS) G Protein-Coupled Receptor Assay for bovine Histamine 1 Receptor (H1) (AID 2283246). The gist of the method:
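Hits from a 25 uM duplicate primary screen were retested in concentration series (top 50 uM); binding measured as scintillation-counted displacement of radioligand from bovine cerebellar membranes after 1 h, normalised to DMSO.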

The subject of assay [5] is guinea pig Muscarinic, Peripheral (Mperiperal) Receptor, Non-selective Binding, gene 100379235. As to the kind of experiment: NVS_GPCR_gMPeripheral_NonSelective: NovaScreen (NVS) G Protein-Coupled Receptor Assay for guinea pig Muscarinic, Peripheral (Mperiperal) Receptor, Non-selective Binding (AID 2283250). The method, boiled down: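 Screened in duplicate at 25 uM, hits retested in concentration series to 50 uM max, using bladder membrane radioligand displacement from guinea pig. Filtration and scintillation counting 1 h post-dose, fitted relative to DMSO.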

For assay [6], the target named is human Adenosine A1 Receptor (AdoRA1), ADORA1 (gene 134) (UniProt P30542). As to the kind of experiment: NVS_GPCR_hAdoRA1: NovaScreen (NVS) G Protein-Coupled Receptor Assay for human Adenosine A1 Receptor (AdoRA1) (AID 2283254). The gist of the method:
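Radioligand competition binding on human cortical membranes, 1 h after compound addition; bound radioactivity read by filtration and scintillation counting. Loss of signal versus DMSO baseline scored as displacement; primary screen duplicate at 25 uM, actives retested in concentration series.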

Assay [7] can be described thus: NVS_GPCR_bNPY_NonSelective: NovaScreen (NVS) G Protein-Coupled Receptor Assay for bovine Neuropeptide Y (NPY) Receptor, Non-selective Binding (AID 2283245). The method, boiled down: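 Displacement of radioligand from bovine hippocampal membrane receptors, read by filtration and scintillation counting after 1 hour. Concentration-response to a top of 50 uM followed a 25 uM duplicate primary screen. Loss of signal versus DMSO.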

Assay [8] concerns the target human Serotonin, 5-Hydroxytryptamine Receptor 6 (5HT6), HTR6 (gene 3362) (UniProt P50406). The experiment in a line: NVS_GPCR_h5HT6: NovaScreen (NVS) G Protein-Coupled Receptor Assay for human Serotonin, 5-Hydroxytryptamine Receptor 6 (5HT6) (AID 2283253). The method, boiled down:
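Filter scintillation counting of radioligand displacement from HEK293-expressed 5HT6, 1 hour post-dose, with loss of signal relative to DMSO. Single 25 uM duplicates first, with concentration series for confirmation.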

Assay [9] has as its system guinea pig Leukotriene B4 Receptor (LTB4), gene 100379538. As to the kind of experiment: NVS_GPCR_gLTB4: NovaScreen (NVS) G Protein-Coupled Receptor Assay for guinea pig Leukotriene B4 Receptor (LTB4) (AID 2283247). The method, boiled down:
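Membranes from guinea pig spleen incubated 2 h with radioligand and compound; bound counts measured by filtration and scintillation. Screened first at 25 uM in duplicate, then actives titrated to a 50 uM top concentration relative to DMSO.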

For assay [10], the target named is human Serotonin, 5-Hydroxytryptamine Receptor 2A (5HT2A), HTR2A (gene 3356) (UniProt P28223). As to the kind of experiment: NVS_GPCR_h5HT2A: NovaScreen (NVS) G Protein-Coupled Receptor Assay for human Serotonin, 5-Hydroxytryptamine Receptor 2A (5HT2A) (AID 2283249). The gist of the method: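 Radioligand displacement on human cortex tissue extract, counted by filtration and scintillation 1.5 h post-dosing. Initial single-concentration screen at 25 uM in duplicate, concentration series in follow-up; DMSO as baseline.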

Assay [11] addresses human Serotonin, 5-Hydroxytryptamine Receptor 5A (5HT5A), HTR5A (gene 3361) (UniProt P47898). As to the kind of experiment: NVS_GPCR_h5HT5A: NovaScreen (NVS) G Protein-Coupled Receptor Assay for human Serotonin, 5-Hydroxytryptamine Receptor 5A (5HT5A) (AID 2283251). The method, boiled down: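 Membranes from HEK293 cells, radioligand binding read by filtration and scintillation after 1 h. Single-concentration duplicate testing at 25 uM, then concentration-response for actives; positive-direction fitting relative to DMSO.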

In assay [12] the target is human Serotonin, 5-Hydroxytryptamine Receptor 7 (5HT7), HTR7 (gene 3363) (UniProt P34969). The experiment in a line: NVS_GPCR_h5HT7: NovaScreen (NVS) G Protein-Coupled Receptor Assay for human Serotonin, 5-Hydroxytryptamine Receptor 7 (5HT7) (AID 2283255).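 Note: hits reduce specific radioligand binding relative to DMSO.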 The gist of the method:
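Filter-bound radioactivity counted after 1 h, with loss of specific radioligand binding fitted against DMSO. Membrane protein came from CHO cells expressing human 5HT7. Chemicals were tested first at 25 uM in duplicate, then in concentration series if active.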

In assay [13] the target is guinea pig Opioid, Kappa 1 Receptor (OpiateK), OPRK1 (gene 100135587) (UniProt P41144). As to the kind of experiment: NVS_GPCR_gOpiateK: NovaScreen (NVS) G Protein-Coupled Receptor Assay for guinea pig Opioid, Kappa 1 Receptor (OpiateK) (AID 2283252).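 Note: active means reduced radioligand binding relative to DMSO.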 The method, boiled down: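 Radioligand binding to kappa opioid receptor in guinea pig cerebellar membranes, read by filtration and scintillation at 2 h. Compounds first tested in duplicate at 25 uM, then actives in concentration series; signal loss fitted against DMSO.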

Molecules are shown by their SMILES. Inconclusive results are not listed. Active and inactive are the calls of the source. Rule for the calls: active = hit-call score of the fitted dose curve at least 0.9, where 1 is the maximum; inconclusive = response in the unintended direction; inactive = score below 0.9.

Sequence of human Adenosine A1 Receptor (AdoRA1), ADORA1 (gene 134) (P30542 whole entry, looked up): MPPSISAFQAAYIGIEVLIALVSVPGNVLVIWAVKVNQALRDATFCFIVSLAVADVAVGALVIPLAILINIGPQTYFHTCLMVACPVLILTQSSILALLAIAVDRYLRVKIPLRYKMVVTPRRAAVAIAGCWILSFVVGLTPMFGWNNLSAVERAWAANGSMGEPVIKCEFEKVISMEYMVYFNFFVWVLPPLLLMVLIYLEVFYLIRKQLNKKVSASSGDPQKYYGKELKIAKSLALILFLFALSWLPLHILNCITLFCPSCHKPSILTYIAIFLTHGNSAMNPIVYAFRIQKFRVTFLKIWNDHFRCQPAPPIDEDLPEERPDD
Sequence of human Serotonin, 5-Hydroxytryptamine Receptor 7 (5HT7), HTR7 (gene 3363) (P34969 whole entry, looked up): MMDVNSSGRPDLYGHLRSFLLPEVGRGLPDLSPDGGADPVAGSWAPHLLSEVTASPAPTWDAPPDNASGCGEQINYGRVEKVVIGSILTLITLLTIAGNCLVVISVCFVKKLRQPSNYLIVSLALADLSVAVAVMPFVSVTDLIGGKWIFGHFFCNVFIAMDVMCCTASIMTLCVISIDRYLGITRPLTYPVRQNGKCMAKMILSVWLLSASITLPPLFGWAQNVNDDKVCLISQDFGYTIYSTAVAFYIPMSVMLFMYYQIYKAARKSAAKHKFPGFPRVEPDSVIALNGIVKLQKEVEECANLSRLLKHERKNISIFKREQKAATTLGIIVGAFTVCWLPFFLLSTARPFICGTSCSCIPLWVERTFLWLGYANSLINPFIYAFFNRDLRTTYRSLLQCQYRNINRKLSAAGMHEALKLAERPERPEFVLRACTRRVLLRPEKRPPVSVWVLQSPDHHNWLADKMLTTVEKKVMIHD
Sequence of human Serotonin, 5-Hydroxytryptamine Receptor 5A (5HT5A), HTR5A (gene 3361) (P47898 whole entry, looked up): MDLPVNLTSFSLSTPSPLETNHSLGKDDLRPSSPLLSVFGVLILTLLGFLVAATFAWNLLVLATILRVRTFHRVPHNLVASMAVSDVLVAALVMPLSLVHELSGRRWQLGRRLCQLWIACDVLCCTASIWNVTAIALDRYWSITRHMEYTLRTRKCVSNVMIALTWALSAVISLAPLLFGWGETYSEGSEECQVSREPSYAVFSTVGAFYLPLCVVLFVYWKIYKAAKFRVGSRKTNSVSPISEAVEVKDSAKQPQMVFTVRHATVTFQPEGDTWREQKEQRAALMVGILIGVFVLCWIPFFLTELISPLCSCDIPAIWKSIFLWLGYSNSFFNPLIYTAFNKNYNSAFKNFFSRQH
Sequence of human Serotonin, 5-Hydroxytryptamine Receptor 6 (5HT6), HTR6 (gene 3362) (P50406 whole entry, looked up): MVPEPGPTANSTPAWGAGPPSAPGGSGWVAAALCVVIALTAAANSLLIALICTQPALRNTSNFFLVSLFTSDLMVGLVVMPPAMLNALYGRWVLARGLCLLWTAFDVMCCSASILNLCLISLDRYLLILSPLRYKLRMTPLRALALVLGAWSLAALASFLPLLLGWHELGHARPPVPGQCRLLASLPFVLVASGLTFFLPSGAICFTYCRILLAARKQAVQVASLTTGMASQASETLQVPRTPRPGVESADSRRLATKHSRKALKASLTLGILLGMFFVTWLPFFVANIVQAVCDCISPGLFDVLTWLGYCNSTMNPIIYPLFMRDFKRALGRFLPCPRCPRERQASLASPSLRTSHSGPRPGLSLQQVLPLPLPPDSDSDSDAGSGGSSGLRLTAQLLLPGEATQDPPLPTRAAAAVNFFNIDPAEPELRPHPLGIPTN
Sequence of sheep Cyclooxygenase-1 (Cox1), PTGS1 (gene 443551) (P05979 whole entry, looked up): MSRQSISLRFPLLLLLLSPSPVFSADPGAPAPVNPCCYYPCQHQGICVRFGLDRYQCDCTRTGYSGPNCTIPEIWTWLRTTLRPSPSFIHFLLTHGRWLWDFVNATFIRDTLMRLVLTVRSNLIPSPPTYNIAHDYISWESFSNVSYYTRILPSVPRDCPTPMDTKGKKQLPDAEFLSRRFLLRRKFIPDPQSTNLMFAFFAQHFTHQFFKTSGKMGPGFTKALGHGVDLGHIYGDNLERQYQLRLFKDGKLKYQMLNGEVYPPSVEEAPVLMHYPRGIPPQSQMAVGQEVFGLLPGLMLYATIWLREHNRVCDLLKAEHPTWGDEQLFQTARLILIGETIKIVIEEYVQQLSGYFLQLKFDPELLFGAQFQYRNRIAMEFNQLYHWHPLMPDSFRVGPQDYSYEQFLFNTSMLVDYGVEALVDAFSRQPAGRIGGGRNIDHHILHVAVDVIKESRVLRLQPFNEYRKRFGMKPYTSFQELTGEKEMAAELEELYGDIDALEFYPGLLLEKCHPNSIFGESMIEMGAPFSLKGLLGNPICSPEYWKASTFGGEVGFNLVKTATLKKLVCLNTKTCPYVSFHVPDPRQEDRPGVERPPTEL
Sequence of Adenosine receptor A1 (Bos taurus) (P28190 whole entry, looked up): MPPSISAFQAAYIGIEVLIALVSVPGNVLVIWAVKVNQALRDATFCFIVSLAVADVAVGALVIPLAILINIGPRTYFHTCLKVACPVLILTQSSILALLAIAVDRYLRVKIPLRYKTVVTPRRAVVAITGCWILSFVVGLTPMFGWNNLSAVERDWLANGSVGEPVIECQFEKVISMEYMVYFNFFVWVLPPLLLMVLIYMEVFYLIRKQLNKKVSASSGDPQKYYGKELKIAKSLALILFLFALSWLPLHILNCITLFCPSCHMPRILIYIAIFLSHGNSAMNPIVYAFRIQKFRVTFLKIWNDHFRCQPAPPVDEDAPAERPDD
Sequence of guinea pig Opioid, Kappa 1 Receptor (OpiateK), OPRK1 (gene 100135587) (P41144 whole entry, looked up): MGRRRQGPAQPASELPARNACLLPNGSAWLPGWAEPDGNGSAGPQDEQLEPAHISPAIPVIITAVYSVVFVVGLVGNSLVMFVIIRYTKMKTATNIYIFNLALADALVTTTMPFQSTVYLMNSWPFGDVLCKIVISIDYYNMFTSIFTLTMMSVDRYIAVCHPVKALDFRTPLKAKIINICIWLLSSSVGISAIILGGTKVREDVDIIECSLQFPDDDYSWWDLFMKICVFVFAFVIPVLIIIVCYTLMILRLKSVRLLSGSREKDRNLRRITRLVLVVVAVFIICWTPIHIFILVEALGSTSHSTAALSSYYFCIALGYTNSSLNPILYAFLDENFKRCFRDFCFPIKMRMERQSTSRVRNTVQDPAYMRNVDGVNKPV
Sequence of bovine Dopamine Receptor (DR), Non-selective Binding, DRD1 (gene 281125) (Q95136 whole entry, looked up): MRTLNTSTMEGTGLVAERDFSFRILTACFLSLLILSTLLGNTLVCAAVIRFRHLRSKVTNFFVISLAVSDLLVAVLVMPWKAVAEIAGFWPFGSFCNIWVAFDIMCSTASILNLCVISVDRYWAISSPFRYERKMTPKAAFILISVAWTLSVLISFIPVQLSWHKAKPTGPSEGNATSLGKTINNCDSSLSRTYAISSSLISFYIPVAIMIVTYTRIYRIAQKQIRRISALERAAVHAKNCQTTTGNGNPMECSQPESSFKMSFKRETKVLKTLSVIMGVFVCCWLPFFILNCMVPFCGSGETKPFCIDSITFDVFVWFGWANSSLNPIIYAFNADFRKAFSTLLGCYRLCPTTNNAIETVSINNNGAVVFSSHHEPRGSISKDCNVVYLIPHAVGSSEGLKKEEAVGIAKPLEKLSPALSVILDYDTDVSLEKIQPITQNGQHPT
Sequence of human Serotonin, 5-Hydroxytryptamine Receptor 2A (5HT2A), HTR2A (gene 3356) (P28223 whole entry, looked up): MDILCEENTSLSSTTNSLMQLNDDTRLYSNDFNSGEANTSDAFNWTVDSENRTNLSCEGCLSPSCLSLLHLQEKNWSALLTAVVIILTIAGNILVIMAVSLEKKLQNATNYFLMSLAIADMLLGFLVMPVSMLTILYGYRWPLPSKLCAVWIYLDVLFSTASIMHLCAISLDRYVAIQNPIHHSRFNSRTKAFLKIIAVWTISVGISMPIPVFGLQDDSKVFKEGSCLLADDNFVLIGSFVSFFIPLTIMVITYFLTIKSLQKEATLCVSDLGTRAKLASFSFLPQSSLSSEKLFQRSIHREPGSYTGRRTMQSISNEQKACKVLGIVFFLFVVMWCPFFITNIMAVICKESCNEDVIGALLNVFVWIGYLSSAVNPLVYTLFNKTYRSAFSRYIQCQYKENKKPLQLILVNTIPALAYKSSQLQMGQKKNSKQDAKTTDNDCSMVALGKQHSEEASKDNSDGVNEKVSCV

On to `CNC(=O)N(C)c1nnc(C(C)(C)C)s1`, for which, in [1], the result was inactive.

`CC(C)NC(=O)N1CC(=O)N(c2cc(Cl)cc(Cl)c2)C1=O`: the outcome in [2] was inactive.

On to `COP(=S)(OC)SCn1nnc2ccccc2c1=O`, for which the AC50 (in general, the concentration at which the activity in the assay is half-maximal) in assay [3] was 8.1 µM (active); in assay [4] it was 2.4 µM (active); in assay [6], 9.98 µM (active). In [5], the molecule was called inactive.

As for `N#Cc1c[nH]cc1-c1cccc2c1OC(F)(F)O2`, the molecule was called inactive in [7] and in [8].

Regarding `CCN(CC)c1nc(C)cc(OP(=S)(OC)OC)n1`, the molecule was classed as inactive in [9].

With `O=C1C2CC=CCC2C(=O)N1SC(Cl)(Cl)Cl` (stereo unspecified), the molecule was called inactive in assay [10], in [5] and in assay [11]. For the same molecule, the AC50 in assay [12] is 4.95 µM (active).

As for `CC(C)N1C(=O)N(c2ccccc2)CSC1=NC(C)(C)C`, the result in assay [11] and in assay [8] was inactive.

As to `Cc1ccc(N=CN(C)C=Nc2ccc(C)cc2C)c(C)c1`, the AC50 in [12] was 0.574 µM (active).

As for `CCOC(=O)C(C)OC(=O)c1cc(Oc2ccc(C(F)(F)F)cc2Cl)ccc1[N+](=O)[O-]` (stereo unspecified), the AC50 in assay [11] was 6.67 µM (active); in assay [12], 15.3 µM (active).

On to `CCC(C)n1c(=O)[nH]c(C)c(Br)c1=O` (stereo unspecified), for which the molecule was classed as inactive in [3] and in [4]. Also, the values for the AC50 in assay [6] and in assay [12] were 15.2 µM (active) and 14 µM (active), respectively.

Turning to `CC1(C)C(C(=O)OC(C#N)c2cccc(Oc3ccccc3)c2)C1(C)C` (stereo unspecified), the AC50 in assay [11] and in [12] was 25 µM (active) in each case.

For the molecule `CCN(CC)C(=O)C(C)Oc1cccc2ccccc12` (stereo unspecified), the call in assay [9] was inactive. The AC50 in assay [13] is 25 µM (active).

Take `COCC(C)N(C(=O)CCl)c1c(C)csc1C` (stereo unspecified): in assay [1], the result was inactive. Also, the concentration at half-maximal activity (AC50) in assay [13] was 15.5 µM (active).

On to `CCOP(=S)(OCC)Oc1nc(Cl)n(C(C)C)n1`, for which the outcome in assay [7] was inactive. Moreover, the AC50 in assay [6] is 8.95 µM (active).

`COC(=O)N(C(=O)N1CO[C@@]2(C(=O)OC)Cc3cc(Cl)ccc3C2=N1)c1ccc(OC(F)(F)F)cc1`: the molecule was classed as inactive in [12].
